# From ChEMBL document CHEMBL1157539, “Thousands of chemical starting points for antimalarial lead identification” (Nature, 2010)
# Tests used:
# Type in all cases: functional
# Plasmodium falciparum [1] = test: GSK_TCMDC: Inhibition of Plasmodium falciparum 3D7 in whole red blood cells, using parasite LDH activity as an index of growth. Test compounds present at 2uM
# Plasmodium falciparum [2] = test: GSK_TCMDC: Inhibition of Plasmodium falciparum Dd2 in whole red blood cells, using parasite LDH activity as an index of growth. Test compounds present at 2uM
# HepG2 = test: GSK_TCMDC: Percent inhibition of human HepG2 cell line. Test compounds present at 10uM.
compound,measurement,setting,value
CC[C@H](C)CNC(=O)c1cncc(-c2ccc(CN3CCC(N4CCCC4)CC3)cc2)c1.O=C(O)C(F)(F)F,Inhibition,Plasmodium falciparum [1],100%
same,Inhibition,Plasmodium falciparum [2],100%
same,Inhibition,HepG2,0%
COc1cc2nc(N3CCC(CNC(=O)/C=C/c4ccccc4F)CC3)nc(N)c2cc1OC.Cl,Inhibition,Plasmodium falciparum [1],100%
same,Inhibition,Plasmodium falciparum [2],88%
same,Inhibition,HepG2,0%
CCn1c(-c2nonc2N)nc2cnc(Oc3cccc(NC(=O)c4ccc(OCCCN5CCCCC5)cc4)c3)cc21,Inhibition,Plasmodium falciparum [1],90%
same,Inhibition,Plasmodium falciparum [2],12%
same,Inhibition,HepG2,38%
CCOc1cc(C=NNc2nc(C)cc(-n3nc(C)cc3C)n2)ccc1O,Inhibition,Plasmodium falciparum [1],93%
same,Inhibition,Plasmodium falciparum [2],52%
same,Inhibition,HepG2,46%
COc1cccc(CNC(=O)c2cnc(N3CCN(c4ccncc4)CC3)c(Cl)c2)c1.O=C(O)C(F)(F)F,Inhibition,Plasmodium falciparum [1],89%
same,Inhibition,Plasmodium falciparum [2],12%
same,Inhibition,HepG2,25%
COc1cccc2c(NN=Cc3cccc(Cl)c3)ccnc12,Inhibition,Plasmodium falciparum [1],100%
same,Inhibition,Plasmodium falciparum [2],77%
same,Inhibition,HepG2,19%
CN(C)CCC1CCCc2ccc(NC(=O)Nc3cccc(Cl)c3Cl)cc21.Cl (configuration not stated),Inhibition,Plasmodium falciparum [1],93%
same,Inhibition,Plasmodium falciparum [2],11%
same,Inhibition,HepG2,44%
CC(C)(C)c1ccc(NC(=O)N[C@@H]2CCN(c3ccnc4ccccc34)C2)cc1.Cl,Inhibition,Plasmodium falciparum [1],100%
same,Inhibition,Plasmodium falciparum [2],96%
same,Inhibition,HepG2,23%
O=C(O)C(F)(F)F.O=c1ccc2ccc(F)c3c2n1CC3CN1CCC(NCc2ccc(-c3cccc(Cl)c3)nc2)CC1 (configuration not stated),Inhibition,Plasmodium falciparum [1],96%
same,Inhibition,Plasmodium falciparum [2],33%
same,Inhibition,HepG2,16%
Cc1cc(N(CCCN(C)C)Cc2cc(F)cc(F)c2)nc(Nc2ccc(Cl)cc2)n1,Inhibition,Plasmodium falciparum [1],99%
same,Inhibition,Plasmodium falciparum [2],97%
same,Inhibition,HepG2,37%
CC(O)c1cccc(-c2ccc(Nc3ccnc4cc(-c5nccs5)ccc34)cc2)c1.Cl (configuration not stated),Inhibition,Plasmodium falciparum [1],91%
same,Inhibition,Plasmodium falciparum [2],69%
same,Inhibition,HepG2,31%
Cl.OC(c1cccc(OCc2ccccc2)c1)C1CN(CCc2ccccc2)CCC1(O)c1ccccc1 (configuration not stated),Inhibition,Plasmodium falciparum [1],98%
same,Inhibition,Plasmodium falciparum [2],98%
same,Inhibition,HepG2,7%
COc1cc2nc(N(C)Cc3cccc(I)c3)nc(N)c2cc1OC,Inhibition,Plasmodium falciparum [1],100%
same,Inhibition,Plasmodium falciparum [2],88%
same,Inhibition,HepG2,7%
O=C(Nc1ccc(OC2CCN(Cc3ccc(F)cc3)C2)c(Cl)c1)c1ccc(F)cc1.O=C(O)C(F)(F)F (configuration not stated),Inhibition,Plasmodium falciparum [1],96%
same,Inhibition,Plasmodium falciparum [2],94%
same,Inhibition,HepG2,10%
O=C(NCCNc1ccnc(Nc2ccc(F)cc2)n1)c1cc2ccccc2s1,Inhibition,Plasmodium falciparum [1],99%
same,Inhibition,Plasmodium falciparum [2],34%
same,Inhibition,HepG2,0%
Cc1[nH]c(C)c(-c2ccc(OCCSc3ccncc3)cc2)c(=O)c1Br,Inhibition,Plasmodium falciparum [1],95%
same,Inhibition,Plasmodium falciparum [2],95%
same,Inhibition,HepG2,0%
COc1ccc2c(=NN=Cc3ccccc3)cc(C)[nH]c2c1,Inhibition,Plasmodium falciparum [1],100%
same,Inhibition,Plasmodium falciparum [2],49%
same,Inhibition,HepG2,0%
CCCCCCCc1c(C)nc2cccc(OC)c2c1O,Inhibition,Plasmodium falciparum [1],95%
same,Inhibition,Plasmodium falciparum [2],47%
same,Inhibition,HepG2,43%
CC(C)CNCc1cccc(-c2cccc(CN(CCCN3CCN(C)CC3)C(=O)/C=C/c3ccccc3)c2)c1.O=C(O)C(F)(F)F,Inhibition,Plasmodium falciparum [1],90%
same,Inhibition,Plasmodium falciparum [2],88%
same,Inhibition,HepG2,44%
CCN1CCN(c2ccc(NC(=O)c3cc4c(C)nn(-c5ccccc5)c4s3)cc2C)CC1,Inhibition,Plasmodium falciparum [1],100%
same,Inhibition,Plasmodium falciparum [2],81%
same,Inhibition,HepG2,32%
CCCCOc1cc2ncc(C(=O)OCC)c(O)c2cc1OCCCC,Inhibition,Plasmodium falciparum [1],97%
same,Inhibition,Plasmodium falciparum [2],96%
same,Inhibition,HepG2,0%
COc1ccc(-c2ccc(NC(=O)c3ccc(C#N)cc3)cc2)cc1CN(C)CCO.O=C(O)C(F)(F)F,Inhibition,Plasmodium falciparum [1],99%
same,Inhibition,Plasmodium falciparum [2],44%
same,Inhibition,HepG2,41%
N#Cc1ccc(-c2cnc3ccc(NCc4ccc(S(N)(=O)=O)cc4)nn23)cc1,Inhibition,Plasmodium falciparum [1],98%
same,Inhibition,Plasmodium falciparum [2],100%
same,Inhibition,HepG2,7%
Fc1ccc2[nH]c(-c3cccc(-c4ccc(CNCCN5CCNCC5)cc4)c3)nc2c1.O=C(O)C(F)(F)F,Inhibition,Plasmodium falciparum [1],90%
same,Inhibition,Plasmodium falciparum [2],0%
same,Inhibition,HepG2,9%
COc1cc(F)c2nccc([C@@H](O)CN3CCC(NC(=O)OCc4ccccc4)C(F)C3)c2c1 (some centres not stated),Inhibition,Plasmodium falciparum [1],99%
same,Inhibition,Plasmodium falciparum [2],100%
same,Inhibition,HepG2,44%
CCOC(=O)c1ccc(NC(=O)Nc2ccc(-c3cccc(-c4nc5cc(F)ccc5[nH]4)c3)cc2)cc1,Inhibition,Plasmodium falciparum [1],100%
same,Inhibition,Plasmodium falciparum [2],100%
same,Inhibition,HepG2,98%
CC(C)NCc1cc(Nc2ccnc3cc(Cl)ccc23)ccc1O.Cl,Inhibition,Plasmodium falciparum [1],100%
same,Inhibition,Plasmodium falciparum [2],100%
same,Inhibition,HepG2,27%
CC(C)(CNCc1cc(Cl)cc(Cl)c1)c1nc(-c2ccnc(N)n2)c(-c2ccc(Cl)c(O)c2)[nH]1.Cl,Inhibition,Plasmodium falciparum [1],92%
same,Inhibition,Plasmodium falciparum [2],2%
same,Inhibition,HepG2,54%
COc1cc(F)c2ncc(Cl)c(CCN3CCC(NCc4cc5c(cn4)OCCO5)CC3)c2c1.Cl,Inhibition,Plasmodium falciparum [1],89%
same,Inhibition,Plasmodium falciparum [2],57%
same,Inhibition,HepG2,2%
